Measured values reported in PubChem BioAssay (NCATS).
Results filed as inconclusive are left out. Where a call stands in place of a potency, no number is given. The source made the active and inactive calls. Calls follow the shape of the dose curve; as a rule, active = well fitted cell-killing curve with a large enough effect; inconclusive = small, poorly fitted or top-dose-only effect, or effect the other way; inactive = flat fitted curve, though single readings scatter.

test system: C33A; test: Primary qHTS to identify gynecologic anti-cancer compounds using libraries of approved drugs and bioactive compounds (AID 1345084); details: Gynecologic cancer cell panel viability, ATPlite luminescence, 48 h; series mostly up to 57.5 µM; also: nearly all actives have a fitted effect of over 55% in size
Procedure, shortened: (§1)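 Cells, 1,000 per well, were allowed to settle for 16 h at 37 C before compound addition. Five concentrations were tested for 48 h, and viability was read by ATPlite luminescence after 15 min at room temperature.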
Potency is read from the fitted curve at half-maximal effect.

Compound | Potency
OC[C@H]1O[C@@H](OC/C=C/c2ccc(O)cc2)[C@H](O)[C@@H](O)[C@@H]1O | inactive
Cn1ccc(NC(=O)c2cc(Oc3ccc(C(=O)N4CCC4)c(F)c3)c3c(c2)OC(C)(C)C3)n1 | inactive
COc1ccc2nc3n[nH]c(C)c3c(NCCOCCO)c2c1 | inactive
C=C(C(=O)OC[C@H]1O[C@@H](OC(=O)/C=C/c2ccccc2)[C@H](O)[C@@H](O)[C@@H]1O)C(O)CO (stereo not given in full) | inactive
COc1ccccc1C(=O)Nc1cc2c(cc1N1CCCC1)n(C)c(=O)n2C | inactive
Clc1cccc(COc2cncc(N3CCNCC3)n2)c1 | inactive
CCOc1cn(-c2ccc(F)cc2C)nc1C(=O)Nc1ccc(Oc2ccnc3cc(OC)c(OC)cc23)c(F)c1 | inactive
O=C(Nc1ccccc1Br)NC1CCN(c2ccc(C(F)(F)F)cn2)C1 (stereo not given) | inactive
Cc1noc(C)c1-c1cc(O)cc(C(O)c2ccccc2)c1 (stereo not given) | inactive
COc1cccc(NCCC2(c3ccccc3)CC(C)(C)OC(C)(C)C2)c1 | inactive
Cc1c(OCc2cccc(-c3ccc(C(=O)O)cc3)c2)cc2c(c1C)C(=O)C(C1CCCC1)C2 (stereo not given) | inactive
CC1(NC(=O)c2ccc(C#Cc3cccc(F)c3)cn2)COC1 | inactive
O=C(NCCN1CCC(n2c(=O)[nH]c3ccccc32)CC1)c1cc2cc(F)ccc2[nH]1 | inactive
NC(=O)CCCSc1nc(N)nc(-c2c(Cl)cc3c4c(cccc24)COC3)n1 | 0.891 µM (active)
Cc1c(C(=O)Nc2ccc(N3CCC(N4CCOCC4)CC3)c(C#N)c2)cnn1-c1ccc(Cl)cc1 | 0.891 µM (active)
CCN1CCC[C@@H]1CNC(=O)c1ccc2c(c1)NC(=O)c1cccc(C)c1S2 | inactive
O=C(CNC(=O)c1cccc(C(F)(F)F)c1)N[C@@H]1CCN(Cc2ccc(Cl)cc2)C1 | inactive
CC1=CC2/C=C(\C)CCC3OC(C)(C)OC3CCC(=O)C23C(=O)NC(CC(C)C)C3C1C (stereo not given) | inactive
CC1(CO)CC2C(O)C3=C(CC(C)(O)C2C1)C(=O)OC3 (stereo not given) | inactive

test system: CAOV3; test: as above; details: Gynecologic cancer cell panel viability, ATPlite luminescence, 48 h; series mostly up to 57.5 µM
Procedure, shortened: as §1

Compound | Potency
Cc1ccnn1-c1ccc(C(=O)N2CCN(S(=O)(=O)c3ccc(Cl)c(C(F)(F)F)c3)CC2)cc1 | inactive
Fc1ccc(N2CCCCC2)c(NC(=S)c2ccncc2)c1 | inactive
O=C(Cc1c(F)cccc1F)Nc1cc(OCc2ccc(Cl)cc2)ccn1 | inactive
CCN(c1cc(-c2ccc(CN3CCOCC3)cc2)cc(C(=O)NCc2c(C)cc(C)[nH]c2=O)c1C)C1CCOCC1 | inactive
C/C=C(/C)C(=O)O[C@@H]1C[C@@H](OC(=O)CC(C)C)C2(C)C3C(=O)C=C(C)C2C3C1(C)C (stereo not given in full) | inactive
COc1ccc(S(=O)(=O)N2CCC[C@H]2C(=O)Nc2cc(C)cc(C)c2)cc1 | inactive
CN(C)C(=O)Nc1cc(-c2ccccc2)ccc1N(C)C | inactive
COc1ccc(NC(=O)c2ccc(C(=N)N(C)C)cc2)c(C(=O)Nc2ccc(Cl)cn2)c1 | inactive
Nc1nccc(-c2c(-c3ccc(F)cc3)ncn2C2CCCCC2)n1 | inactive
COc1cc(O)c2c(c1)/C=C/C[C@H](O)[C@H](O)C(=O)/C=C\C[C@H](C)OC2=O | 22.4 µM (active)
CC(C)c1cc(-c2ccc(F)c3ccccc23)nc(N)n1 | inactive
CNc1cccc(CCOc2ccc3c(c2)CN(CC(F)(F)F)C(=O)[C@H](CC(=O)O)C3)n1 | inactive
OC[C@H]1O[C@@H](OC/C=C/c2ccc(O)cc2)[C@H](O)[C@@H](O)[C@@H]1O | inactive
Cn1ccc(NC(=O)c2cc(Oc3ccc(C(=O)N4CCC4)c(F)c3)c3c(c2)OC(C)(C)C3)n1 | inactive
COc1ccc2nc3n[nH]c(C)c3c(NCCOCCO)c2c1 | inactive
CC(=O)Nc1cccc(Nc2ncnc(N3CCC(OCc4ccc(OC(F)(F)F)cc4)CC3)n2)c1C | inactive

Compound | Potency
C=C(C(=O)OC[C@H]1O[C@@H](OC(=O)/C=C/c2ccccc2)[C@H](O)[C@@H](O)[C@@H]1O)C(O)CO (stereo not given in full) | inactive
COc1ccccc1C(=O)Nc1cc2c(cc1N1CCCC1)n(C)c(=O)n2C | inactive
Clc1cccc(COc2cncc(N3CCNCC3)n2)c1 | inactive
CCOc1cn(-c2ccc(F)cc2C)nc1C(=O)Nc1ccc(Oc2ccnc3cc(OC)c(OC)cc23)c(F)c1 | inactive
O=C(Nc1ccccc1Br)NC1CCN(c2ccc(C(F)(F)F)cn2)C1 (stereo not given) | inactive
COc1cccc(NCCC2(c3ccccc3)CC(C)(C)OC(C)(C)C2)c1 | inactive
Cn1cc(-c2ccc(S(=O)(=O)n3ccc(/C=C/C(=O)Nc4ccccc4N)c3)cc2)cn1 | 17.8 µM (active)
CC1(NC(=O)c2ccc(C#Cc3cccc(F)c3)cn2)COC1 | inactive
O=C(NCCN1CCC(n2c(=O)[nH]c3ccccc32)CC1)c1cc2cc(F)ccc2[nH]1 | inactive
Cc1c(C(=O)Nc2ccc(N3CCC(N4CCOCC4)CC3)c(C#N)c2)cnn1-c1ccc(Cl)cc1 | inactive
CCN1CCC[C@@H]1CNC(=O)c1ccc2c(c1)NC(=O)c1cccc(C)c1S2 | inactive
O=C(CNC(=O)c1cccc(C(F)(F)F)c1)N[C@@H]1CCN(Cc2ccc(Cl)cc2)C1 | inactive
CC(=O)NC(C)c1cnc(-c2cnc(Oc3ccc(OC(C)C)cc3)s2)s1 (stereo not given) | inactive
CC1=CC2/C=C(\C)CCC3OC(C)(C)OC3CCC(=O)C23C(=O)NC(CC(C)C)C3C1C (stereo not given) | inactive
CC1(CO)CC2C(O)C3=C(CC(C)(O)C2C1)C(=O)OC3 (stereo not given) | inactive
